Compound activity as filed in PubChem.
FBPA coupling cs = coupling enzyme interference in Giardia aldolase counter-screen. actives 0.67% (n = 290,000). coupling enzyme system counterscreen, AmpLite Red fluorescence. AID 2472. activity change, negative = inhibition, % at 58.2 µM, hits read low; in the data active = activity change below about -30%
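Coupling enzymes only (glyceraldehyde-3-phosphate) + compound, at 57.5 uM final, 10 min RT; add substrate/coupling/AmpLite Red mix, 20 min RT; fluorescence ex 525/em 598 nm. Actives flag coupling-system interference.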
Sfp inh = Sfp phosphopantetheinyl transferase inhibition | Biochemical Sfp PPTase activity, qHTS | AID 1490 | actives 3.5% (n = 310,000) | Q9F4F7 | Potency, µM, for inactives: largest response in the series, negative = inhibition, usual class: inhibitors;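 also: the enzyme is Sfp with the accession as filed and its product quenches rhodamine fluorescence; potency is read from the fitted curve at half-maximal effect; 0% = enzyme reaction without inhibitor and -100% = no enzyme wells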
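After 15 min at room temperature with compound, 15 nM Sfp received 5 uM rhodamine-CoA plus 12.5 uM BHQ-2-ybbR (50 mM Hepes pH 7.6, 10 mM MgCl2). Rate came from the fluorescence difference over 30 min, ex 525/em 598 nm.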
Tau fluor counter = counter-screen for tau fibril formation inhibitors; tau K18 P301L Alexa594 fluorescence, heparin fibrillization; Potency, µM (titrated, usually from 57.7 µM), for inactives: top-dose activity change, negative = decrease; actives 0.93% (n = 280,000); also: potency is read from the fitted curve at half-maximal effect; nearly all actives have a fitted effect of over 55% in size
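Human tau K18 P301L (15 uM unlabeled, 0.24 uM Alexa 594-labeled) in 100 mM sodium acetate pH 7 with 20 uM heparin, 6 hr at 37 C. ThT 30 uM added, 1 hr ambient; Alexa 594 FP and total fluorescence read at 555/632 nm.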
Tau fibril ThT = inhibitors of human tau fibril formation, thioflavin T binding; P10636; Potency, µM (titrated, usually from 57.4 µM), for the others: at the highest dose activity, negative = inhibition, hits mostly inhibitors; actives 2.1% (n = 270,000); recombinant tau K18 P301L (four-repeat tau fragment), heparin-induced fibrillization, ThT fluorescence; also: potency is read from the fitted curve at half-maximal effect; nearly all actives have a fitted effect of over 55% in size
Target sequence (P10636 561-689 P618L limits assumed): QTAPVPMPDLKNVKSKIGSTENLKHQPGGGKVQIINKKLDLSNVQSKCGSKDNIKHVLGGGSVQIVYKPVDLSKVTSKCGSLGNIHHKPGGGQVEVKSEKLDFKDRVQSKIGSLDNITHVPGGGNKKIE
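In this qHTS, human K18 P301L tau is incubated with compound and heparin for 6 hr at 37 C, and Thioflavin T fluorescence then reports fibril load.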
Tau fibril FP = tau fibrillization inhibition (FP); P10636; K18 P301L tau heparin fibrillization, Alexa594 FP, 6 h; Potency, µM (titrated, usually from 57.7 µM), inactives show top-dose activity, negative = inhibition, most hits filed as inhibitors; actives 0.39% (n = 280,000); AID 1468; also: potency is read from the fitted curve at half-maximal effect; nearly all actives have a fitted effect of over 55% in size
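Human K18 P301L fragment (15 uM unlabeled plus 0.24 uM Alexa 594-labeled) in 100 mM sodium acetate pH 7 with compound, aggregation induced by 20 uM heparin for 6 hr at 37 C. ThT (30 uM) added for 1 hr, then Alexa 594 FP read.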
G9a inh = blocks human histone lysine methyltransferase G9a; Q96KQ7; G9a H3K9 monomethylation, AlphaScreen, 2 h; Potency, µM (top dose mostly 102 µM), inactives show top-dose activity, negative = inhibition, actives largely listed as inhibitors; actives 8.8% (n = 350,000); AID 504332; also: potency is read from the fitted curve at half-maximal effect; nearly all actives have a fitted effect of over 75% in size
Target sequence (Q96KQ7 913-1193 limits assumed): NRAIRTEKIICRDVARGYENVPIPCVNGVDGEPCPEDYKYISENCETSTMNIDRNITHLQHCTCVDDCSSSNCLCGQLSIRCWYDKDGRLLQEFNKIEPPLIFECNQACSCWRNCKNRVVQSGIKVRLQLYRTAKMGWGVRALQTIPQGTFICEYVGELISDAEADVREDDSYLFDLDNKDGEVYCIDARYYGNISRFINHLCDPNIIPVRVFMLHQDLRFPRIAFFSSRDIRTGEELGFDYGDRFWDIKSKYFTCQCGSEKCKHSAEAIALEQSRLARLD
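Methyltransferase reactions run at room temperature for 2 h (20 nM enzyme, 500 nM biotin-H3K9 peptide, 20 uM SAM) after a 15 min compound preincubation; product detected by AlphaScreen beads and anti-H3K9me1 antibody.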
* marks the source's active call; other numbers are inactive results; ? = inconclusive; . = not tested or not shown; [ ] = dose if it differs, or a comment. Rows were chosen to be rich in hits. Some 11% of all compounds tested hit in one or more screens of this group. Unless noted, calls follow the shape of the dose curve; as a rule, active = well fitted curve in the direction sought with a large enough effect; inconclusive = small, poorly fitted or top-dose-only effect, or another doubt; inactive = no such curve, though single readings can be large; an effect the other way counts as inactive or inconclusive. Unless noted, % is scaled to controls: 0 for no effect and ±100 for the full control effect.

SMILES	FBPA coupling cs	Sfp inh	Tau fluor counter	Tau fibril ThT	Tau fibril FP	G9a inh
COc1ccc(N=C(N)SCc2ccccn2)cc1	0	?	-16%	?	-4%	16µM*
COc1ccc2[nH]c3c(c2c1)CCNC3c1ccc([N+](=O)[O-])o1 (centres undefined)	-10	50µM*	.	.	.	32µM*
CC(C)C[C@@H](CC(=O)N[C@@H](CCC(=O)O)CC(=O)O)NC(=O)[C@@H]1CCCC[C@H]1NC(=O)C[C@@H](NC(=O)C[C@H](Cc1c[nH]c2ccccc12)NC(=O)[C@@H]1CNCC[C@H]1N)C(C)C	1	-20%	-3%	-1%	9%	.
Cc1ccc(O)c(C(CC(=O)NCc2ccco2)c2ccccc2)c1 (centres undefined)	4	10%	-9%	-1%	-1%	.
Cc1ccc(S(=O)(=O)Nc2c(C)n(C)n(-c3ccccc3)c2=O)cc1	1	26%	-12%	-12%	-11%	-29%
COc1cc2c(cc1OC)CN(Cc1ccc(C)cc1)CC2	0	-1%	.	.	.	.
O=C(Nc1ccc(S(=O)(=O)N2CCCc3ccccc32)cc1)C1CCCO1 (centres undefined)	-3	2%	-18%	-7%	-11%	45µM*
CCCN1C(=O)c2cc(C(=O)Nc3ccc(OC)c(OC)c3)ccc2C1Nc1ccc(OC)c(OC)c1 (centres undefined)	-3	-17%	?	?	-18%	-1%
COC(=O)c1ccccc1NC(=O)CSc1nnnn1CC(=O)O	3	7%	.	.	.	7%
C=C1CC[C@H](O)C/C1=C/C=C1\CCC[C@]2(C)[C@@H]([C@H](C)/C=C/[C@H](C)C(C)C)CC[C@@H]12	.	.	.	.	.	14µM*
S=C(NCCCN1CCOCC1)N1CCN(c2cccc(Cl)c2)CC1	1	?	.	.	.	32µM*
O=C1NC(=NCc2ccccc2)S/C1=C/c1ccc(O)cc1	6	25µM*	-12%	-11%	-1%	-31%[59 µM]
CN(C)c1ccc(/C=N/NC(=O)c2ccccn2)cc1	1	-19%	-18%	?	-11%	.
CCc1ccc(OCc2nnc(SCCN3CCOCC3)n2CC)cc1	2	-21%	-5%	-10%	4%	7.1µM*
CCOC(=O)c1c(N)sc(C)c1-c1ccccc1	-10	35µM*	?	-7%	?	18µM*
CCCCCn1c(-c2ccco2)nc2nc3ccccc3nc21	-10	?	-5%	-16%	8%	-4%[59 µM]
CCCOc1ccc(C2=CSC3=NCCN23)cc1	-1	9%	.	.	.	-15%
O=C(CSc1ncnc2nc[nH]c12)c1ccc([N+](=O)[O-])cc1	-3	45µM*	-16%	?	-6%	.
COc1ccc(CNC(=O)C2CCN(c3nc(-c4ccccc4)nc4c3CCC4)CC2)cc1	.	50µM*	.	.	.	26%
O=C(O)/C=C/c1cnc2ccccc2c1	2	3%	6%	6%	2%	50µM*
Cc1cc(C)cc(NS(=O)(=O)c2ccc3c(c2)CCCN3C(=O)C2CCC2)c1	.	.	-24%	-15%	3%	2%[59 µM]
O=C1CCCC=C1[C@@H](O)CCOC(c1ccccc1)(c1ccccc1)c1ccccc1	-1	12%	-9%	-4%	-5%	.
CC(C)N(C(=O)Nc1ccc2nccnc2c1)C(C)C	-39*	4%	-16%	?	-20%	-3%
O=C(CNCc1ccccc1)NCCCN1CCCC1=O	0	-14%	.	.	.	22µM*
CCOC(=O)N1CCN(C(=O)CNC(=O)c2ccc(Br)cc2)CC1	.	5%	.	.	.	52%
SMILES	FBPA coupling cs	Sfp inh	Tau fluor counter	Tau fibril ThT	Tau fibril FP	G9a inh
c1ccc2c(-c3nnc(SCc4cn5ccccc5n4)o3)c[nH]c2c1	-1	-22%	-28%	?	-5%	8.9µM*
CCOC(=O)C1C(=O)CC(C)(O)C(C(=O)OCC)C1c1ccc(F)cc1 (centres undefined)	2	16%	-8%	-8%	-1%	18%[59 µM]
COc1ccccc1NS(=O)(=O)c1cc([N+](=O)[O-])ccc1N/N=C/c1c[nH]c2ccccc12	-10	-9%	-78%	2.8µM*	4%	?
CCc1cccc(C)c1Nc1c(-c2ccc(N3CCOCC3)cc2)nc2ncccn12	.	.	?	?	8%	10µM*
O=C1CSC2(C(=O)N(Cc3c(F)cccc3Cl)c3ccccc32)N1c1ccc(F)c(F)c1 (centres undefined)	.	.	-7%	3%	0%	-30%[59 µM]
c1cn(C23CC4CC(CC(C4)C2)C3)cn1	1	17%	7%	-6%	-3%	4%[12.7 µM]
COc1ccc(NC(=O)C(OC)c2ccccc2)cc1Cl (centres undefined)	-1	-8%	3%	7%	-4%	-11%[59 µM]
CC(C)(C)c1ccc(C(=O)NCCCNC(=O)c2cccnc2)cc1	2	2%	.	.	.	14%
COc1ccc2c(c1)C(=O)[C@@H](OC(=O)NS(=O)(=O)c1ccc(C)cc1)[C@H](c1ccc(OC)c(Br)c1)O2	2	-5%	-6%	-8%	-2%	.
O=C(NCCCN1CCOCC1)c1ccccc1	-2	-6%	-7%	-12%	-11%	14µM*
Cc1ccc(NC2=C(NCCO)C(=O)c3ccccc3C2=O)cc1	-48*	-7%	?	22µM*	?	11µM*
COc1ccccc1Sc1ccccc1/C=N/NC(N)=O	-3	2%	-3%	9%	1%	50µM*
Cc1cc(N2CCOCC2)nc2ccc(NC(=S)NC(C)C)cc12	2	-15%	.	.	.	71µM*
CCNC(=S)N/N=C(\C)c1ccc2ccccc2c1OC(F)F	2	0%	-22%	-17%	-8%	45µM*
COc1ccc(C(=O)N2CCN(Cc3ccc(OC)c(OC)c3)CC2)cc1	-1	-12%	.	.	.	?
CCS(=O)(=O)N1CCN(c2nc(-c3ccccc3)cs2)CC1	3	?	-14%	-12%	4%	13µM*
CCOC(=O)c1c(N)sc(-c2ccccc2)c1C	2	?	?	25µM*	6%	8.9µM*
COc1ccc(-c2nn3c(-c4ccc(F)cc4)nnc3s2)cc1	5	-9%	-4%	-18%	10%	45µM*
COc1ccccc1C(=O)NC(=O)COC(=O)CNC(=O)c1ccccc1	.	.	.	.	.	1%
COc1ccccc1/C=N/NC(=O)CCSc1ccccc1	-33*	-3%	-15%	-11%	2%	23%[59 µM]
Oc1cc2cc(CCN3CCN(c4nsc5ccccc45)CC3)c(Cl)cc2[nH]1	.	-8%	.	.	.	?
Cc1cc(C)c2oc(-c3cc(NC(=O)Cc4ccccc4)ccc3Cl)nc2c1	.	.	-23%	5%	?	11%[59 µM]
Oc1ccccc1C(=S)N1CCN(C(=S)c2ccccc2O)CC1	7	28µM*	.	.	.	3.5µM*
